Compound activity from PubChem BioAssay.
This excerpt belongs to a sample that is enriched for hits.
KDM4E inh = inhibitors of human JMJD2E histone demethylase. JMJD2E catalytic domain, FDH-coupled NADH fluorescence (FDH is formaldehyde dehydrogenase). Potency, µM (highest dose often 57.1 µM), for the others: at the highest dose activity change, negative = inhibition, actives largely listed as inhibitors. 230,000 compounds, 1.6% hits; active means well fitted inhibition curve with a large enough effect, not every such curve was filed as active; inconclusive means small, poorly fitted or top-dose-only effect, or another doubt; inactive means no such curve, though single readings can be large or run the other way;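 further: 0% = wells with enzyme and -100% = buffer wells without enzyme; nearly all actives have a fitted effect of over 50% in size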
KAT2A inh = blocks human GCN5L2 histone acetyltransferase | Q92830 | GCN5L2 HAT assay, ThioGlo1 CoA-SH fluorescence | Potency, µM (highest dose often 58.9 µM), inactives show at the top dose activity change, negative = inhibition, usual class: inhibitors | 390,000 compounds, 0.21% hits | AID 504327
Target sequence (Q92830 whole entry, looked up): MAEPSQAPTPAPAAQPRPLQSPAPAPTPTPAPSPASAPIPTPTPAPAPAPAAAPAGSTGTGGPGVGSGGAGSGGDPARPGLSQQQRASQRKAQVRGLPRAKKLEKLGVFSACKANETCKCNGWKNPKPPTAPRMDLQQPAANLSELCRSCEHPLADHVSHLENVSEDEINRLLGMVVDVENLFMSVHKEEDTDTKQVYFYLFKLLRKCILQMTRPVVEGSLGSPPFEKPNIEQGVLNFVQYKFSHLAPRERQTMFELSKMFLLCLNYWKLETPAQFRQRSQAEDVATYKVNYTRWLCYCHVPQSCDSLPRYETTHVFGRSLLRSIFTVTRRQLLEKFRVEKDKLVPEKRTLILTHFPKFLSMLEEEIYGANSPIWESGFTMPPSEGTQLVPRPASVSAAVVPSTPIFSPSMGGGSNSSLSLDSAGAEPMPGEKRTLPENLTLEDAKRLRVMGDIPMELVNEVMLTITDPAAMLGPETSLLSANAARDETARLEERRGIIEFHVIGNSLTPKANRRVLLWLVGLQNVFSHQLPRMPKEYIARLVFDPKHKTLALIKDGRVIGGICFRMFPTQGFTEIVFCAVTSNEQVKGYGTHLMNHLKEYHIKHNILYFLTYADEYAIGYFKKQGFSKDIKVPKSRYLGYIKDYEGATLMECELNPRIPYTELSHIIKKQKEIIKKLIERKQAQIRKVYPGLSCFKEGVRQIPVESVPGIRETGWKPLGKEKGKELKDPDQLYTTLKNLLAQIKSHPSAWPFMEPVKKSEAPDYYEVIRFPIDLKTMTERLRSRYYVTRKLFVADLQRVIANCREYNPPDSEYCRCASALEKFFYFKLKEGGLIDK
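Compounds, pin-transferred from DMSO stocks, meet 20nM GCN5L2 for 15 min before the reaction begins with H3(1-25) peptide (75uM) and acetyl-CoA (70uM). Thiol-reactive ThioGlo1 reports CoA release over 20 min at room temperature.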
L3MBTL1 block = inhibitors of human L3MBTL1; AlphaScreen L3MBTL1–H3K9me1 peptide binding; Q9Y468; 230,000 compounds, 0.66% hits; Potency, µM (top dose mostly 57.1 µM), inactives show at the top dose activity, negative = inhibition, most hits filed as inhibitors; further: nearly all actives have a fitted effect of over 60% in size
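L3MBTL1 (50 nM) pre-complexed 30 min with biotinylated H3(1-15)K9me1 peptide (75 nM), then compounds added for 30 min at room temperature; AlphaScreen streptavidin donor/nickel chelate acceptor beads (10 ug/mL final) read after 30 min dark incubation.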
APEX1 inh = APE1 (human) endonuclease inhibition; P27695; recombinant APE1, TAMRA/BHQ-2 abasic DNA cleavage fluorescence; Potency, µM (top dose mostly 65.8 µM), for the others: top-dose activity change, negative = inhibition, actives largely listed as inhibitors; 350,000 compounds, 0.35% hits; AID 2517;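 further: plate controls were vehicle for no effect and reference inhibitor for full effect; nearly all actives have a fitted effect of over 55% in size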
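Endonuclease cleavage of a quenched abasic-site DNA duplex (50 nM) by APE1 (0.75 nM) was tracked by TAMRA dequenching. Compounds were preincubated with enzyme 15 min at room temperature; data normalized to buffer-only and DMSO wells plus NSC13755 control.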
BLM inh = Bloom syndrome helicase (human) inhibition | P54132 | recombinant BLM DNA unwinding, fluorescence dequenching | Potency, µM (top dose mostly 56.1 µM), inactives show at the top dose activity change, negative = inhibition, hits mostly inhibitors | 350,000 compounds, 0.2% hits | AID 2528;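 further: plate controls were vehicle for no effect and no enzyme for full effect; nearly all actives have a fitted effect of over 35% in size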
RECQ1 inh-1 = RECQ1 (human) helicase inhibition; RECQ1 DNA unwinding, red fluorescence kinetic read; Potency, µM (titrated, usually from 57.3 µM), inactives show at the top dose activity, negative = inhibition, actives largely listed as inhibitors; AID 2549; P46063; 240,000 compounds, 0.54% hits;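 further: plate controls were vehicle for no effect and no enzyme for full effect; nearly all actives have a fitted effect of over 30% in size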
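RECQ1T1 50 nM; forked duplex (20 bp + 30-nt ss tails) 200 nM, ATP 2 mM final; pH 8.0, 2 mM MgCl2, 2.5 ug/ml poly(dI-dC); 15 min compound preincubation; discontinuous kinetic read over 2 h at RT.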
RECQ1 inh conf = confirmation of human RECQ1 helicase inhibitors. shares compounds with RECQ1 inh-1. RECQ1 helicase DNA unwinding, fluorescence. Potency, µM (highest dose often 229 µM), inactives show at the top dose activity change, negative = inhibition, most hits filed as inhibitors. 610 compounds, 28% hits. AID 2708; further: nearly all actives have a fitted effect of over 45% in size
RECQ1 ADP FP = displaces ADP in a fluorescence polarization counter-screen for RECQ1 hits; shares compounds with RECQ1 inh-1; ADP fluorescence polarization displacement counterscreen; Potency, µM (titrated, usually from 228 µM), inactives show at the top dose activity change, negative = inhibition, usual class: inhibitors; 530 compounds, 27% hits; further: nearly all actives have a fitted effect of over 45% in size
RECQ1 inh-2 = confirmation of human RECQ1 helicase inhibitors; recombinant RECQ1 DNA unwinding, red fluorescence; Potency, µM (top dose mostly 119 µM), for the others: top-dose activity, negative = inhibition, hits mostly inhibitors; 1,100 compounds, 15% hits; shares compounds with RECQ1 inh-1; further: nearly all actives have a fitted effect of over 50% in size
Starred values were filed as active, the others as inactive; i = inactive; ? = inconclusive; nt = no result given; [ ] = another dose, or the depositor's remark. Unless noted, the call rests on the fitted dose curve; in most records, active means well fitted curve in the direction sought with a large enough effect; inconclusive means small, poorly fitted or top-dose-only effect, or another doubt; inactive means no such curve, though single readings can be large; an effect the other way counts as inactive or inconclusive. Unless noted, on the % scale 0 is the no-effect control and ±100 the full control effect; potency means the concentration at half of the fitted maximal effect.

SMILES	KDM4E inh	KAT2A inh	L3MBTL1 block	APEX1 inh	BLM inh	RECQ1 inh-1	RECQ1 inh-2	others
CC(=O)Nc1ccc(NC(=O)CC2Sc3ccccc3NC2=O)cc1 (centres undefined)	nt	3%	nt	nt	-1%	nt	nt
O=C1CC(=O)CC(c2ccccc2Cl)C1	1%	-7%	-15%	-9%	5%	?	-15%
O=C(Cc1cccs1)Nc1nnc(SCc2ccc(C(F)(F)F)cc2)s1	8%	-6%	2%	?	-4%	i	nt
O=C(/C=C/c1ccco1)NC(=S)Nc1ccc(Cl)cn1	?	3%	nt	?	-10%	25µM*	-22%
COc1ccc(NS(=O)(=O)c2ccc(O)c(NC(=O)c3cc4c(C)nn(-c5ccc(F)cc5)c4s3)c2)cc1	?	?	-15%	?	28µM*	?	?
O=C(O)CCCC(=O)N1CCc2cc(S(=O)(=O)NCc3ccccc3)ccc21	-1%	-3%	-22%	9%	1%	-10%	nt	RECQ1 inh conf=-8%;RECQ1 ADP FP=11%
CC(=O)Nc1ccc(Nc2nc(Nc3ccc(Cl)cc3)nc(N3CCOCC3)n2)cc1	nt	nt	nt	nt	nt	nt	nt	RECQ1 inh conf=-6%[69.1 µM]
COc1ccccc1-c1nnc(SCC(=O)Nc2nc(-c3ccccc3)cs2)n1C	-3%	-7%	4%	1%	7%	-7%	nt	RECQ1 inh conf=0%;RECQ1 ADP FP=8%
CC(=O)Oc1ccc2ccccc2c1C(NC(=O)Cc1ccccc1)c1ccc(Cl)cc1 (centres undefined)	-19%	?	-2%	9%	-12%	?	-13%
Cc1nn(Cc2ccc(F)cc2)c(C)c1NC(=O)c1cc(-c2ccco2)on1	0%	4%	-2%	-23%	-7%	?	?
Cc1ccc(C(=O)CSc2nnnn2Cc2ccccc2)cc1C	0%	-24%	nt	5%	-8%	?	-2%
Cc1cccc(Nc2nc(N)c([N+](=O)[O-])c(NCc3ccco3)n2)c1	0%	-5%	-6%	-5%	-25%	-16%	nt
COc1cc2c(cc1OC)C(c1ccc(O)cc1)NCC2 (centres undefined)	nt	-9%	nt	21%	3%	nt	nt
COC(=O)c1c(SC)nc2ccccc2c1OCc1ccc(C)cc1	nt	-14%	nt	nt	-4%	nt	nt
C=CC[C@@H]1C=C[C@@H](O/N=C(/C)CCC(=O)OC[C@@H]2O[C@H](c3ccccc3)C=C[C@@H]2Oc2ccc(OC)cc2)[C@@H](CO)O1	nt	nt	nt	?	-7%[12.4 µM]	-2%[11.5 µM]	nt
CC(NC(=O)/C(=C/c1cccc([N+](=O)[O-])c1)NC(=O)c1ccco1)C(=O)O (centres undefined)	5%	23%	8%	21%	2%	-11%	nt	RECQ1 inh conf=0%;RECQ1 ADP FP=8%
CCc1nc(SCC(=O)N2CCN(c3ccccc3)CC2)c2c(=O)n(C)c(=O)n(C)c2n1	-2%	-3%	10%	18%	-4%	i	nt
Cc1cc(/C=C\c2nc(O)c([N+](=O)[O-])c(=O)[nH]2)c(C)n1-c1ccccc1	-10%	-7%	-24%	?	-16%	25µM*	?
CCN(CC)S(=O)(=O)c1ccc2c(c1)nc(CCC(=O)O)n2CC	4%	-3%	11%	-1%	4%	i	nt	RECQ1 inh conf=10%;RECQ1 ADP FP=5%
COc1ccc(S(=O)(=O)Nc2ccccc2C(=O)Nc2nc(-c3ccc(F)cc3)cs2)cc1OC	?	-29%	2%	-6%	-8%	?	?
COc1cccc(C(=O)Nc2cccc(C(=O)NC3=NN(c4c(Cl)cc(Cl)cc4Cl)C(=O)C3)c2)c1	-17%	?	?	6%	-26%	32µM*	?
CC1(C)CC(=O)/C(=C(\O)CCCN2C(=O)c3ccccc3C2=O)C(=NCC(=O)O)C1	5%	-3%	nt	15%	0%	i	nt	RECQ1 inh conf=-2%;RECQ1 ADP FP=2%
COc1ccc(Cn2cccc(NC(=O)Nc3cccc(OC)c3)c2=O)cc1	?	-9%	nt	-1%	-11%	?	-17%
COC(=O)C1=C(C(=O)OC)[C@@H]2N(C)c3ccc(OC)cc3[C@@]23C[C@@H](C(=O)OC)N(S(=O)(=O)c2ccc4c(c2)OCCN4C)C3=N1	-9%[11.4 µM]	nt	nt	10%[12.4 µM]	-5%[12.4 µM]	-6%[11.5 µM]	nt
S=C(NCc1cccnc1)Nc1ccc(Oc2ccc(Cl)cc2)cc1	-12%	-5%	?	-3%	-11%	4%	nt
SMILES	KDM4E inh	KAT2A inh	L3MBTL1 block	APEX1 inh	BLM inh	RECQ1 inh-1	RECQ1 inh-2	others
COc1ccc(CNC(=O)CSc2ncn[nH]2)cc1OC	nt	-5%	nt	72%	-1%	nt	nt
COc1ccc(N=Nc2ccc(O)c3ncccc23)cc1	?	-22%	nt	-3%	0%	i	nt
COc1cc(/C=C2\CC/C(=C\c3cc(OC)c(O)c(OC)c3)C2=O)cc(OC)c1O	?	-11%	28µM*	?	?	14µM*	2.8µM*
Cc1sc(NC(=O)/C=C/c2ccc3c(c2)OCO3)nc1-c1ccccc1	-1%	?	1%	21%	-9%	-14%	nt
COc1cc(/C=C2\Oc3cc(O)ccc3C2=O)ccc1O	?	?	nt	-7%	-9%	?	79µM*
CCOc1ccc(Oc2c(/C=N/NC(=O)C3CC3)c(C)nn2-c2ccccc2)cc1	4%	-2%	5%	-12%	-5%	-8%	nt
O=C(CN1C(=O)S/C(=C\C=C\c2ccccc2)C1=O)Nc1ccc(C(=O)O)cc1	-8%	?	?	-11%	-23%	-9%	nt
O=C(Cc1ccc2c(c1)OCCO2)c1c(O)cc(O)cc1O	-7%	-2%	-7%	-6%	-7%	i	nt
O=C1C(Cl)=C(N2CCCCC2)C(=O)C(Cl)=C1c1cnc(N2CCCCC2)s1	14µM*	-21%	18µM*	20µM*	14µM*	16µM*	nt	RECQ1 inh conf=50µM*;RECQ1 ADP FP=45µM*
C/C(CCN1CCCCc2nc(C)c(C)cc21)=N\O[C@@H](C)c1cc(-c2c(C)cc(C)cc2C)no1	nt	nt	nt	?	3%[12.4 µM]	i[11.5 µM]	nt
O=C(O[C@H]1CN2CCC1CC2)N1CCc2ccccc2[C@@H]1c1ccccc1	nt	4%	nt	nt	4%	nt	nt
O=C(O)c1cc(N(Cc2ccccc2O)Cc2ccccc2O)ccc1O	nt	nt	nt	?	-10%	?	?
Cc1ccc(NC(=O)c2ccc(OCc3c(C)noc3C)cc2)cc1	5%	0%	14%	-9%	-1%	10%	nt	RECQ1 inh conf=4%;RECQ1 ADP FP=50µM*
